Assay results reported in PubChem BioAssay (NCATS).
Records with an inconclusive call do not appear. The source made the active and inactive calls. The call rests on the fitted dose curve; in most records, active means well fitted inhibition curve with a large enough effect; inconclusive means small, poorly fitted or top-dose-only effect; inactive means flat fitted curve, though single readings scatter.

Tests used:
Experiment in all cases: qHTS profiling for inhibitors of Plasmodium falciparum proliferation (AID 504749); further: nearly all actives have a fitted effect of over 60% in size
Conditions in all cases: P. falciparum in erythrocytes, SYBR Green DNA, 72 h; series mostly up to 28.7 µM
[1] = system: CP297
Outline: (§1)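 In a 72 h erythrocytic culture (37 C, humidified, 5% CO2) at 2.5% hematocrit and 0.3% starting parasitemia, compounds were tested; SYBR Green I in detergent lysis buffer stained parasite DNA overnight.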

[2] = system: CP305
Outline: as §1

[3] = system: CP315
Outline: as §1

[4] = system: CP325
Outline: as §1

[5] = system: DIV30
Outline: as §1

[6] = system: ECU
Outline: as §1

[7] = system: FAB9
Outline: as §1

[8] = system: GB4
Outline: as §1

[9] = system: HB3
Outline: as §1

[10] = system: JCK
Outline: as §1

[11] = system: CP329
Outline: as §1

[12] = system: DFO2036
Outline: as §1

[13] = system: DIV17
Outline: as §1

[14] = system: ICS
Outline: as §1

[15] = system: N140
Outline: as §1

[16] = system: P93_24
Outline: as §1

[17] = system: P94_40
Outline: as §1

[18] = system: DIV14
Outline: as §1

[19] = system: Dd2
Outline: as §1

[20] = system: CP335
Outline: as §1

Measured: Potency
Potency means the concentration at half of the fitted maximal effect.

COc1ccc2c(=O)c(C)c(-c3ccccc3)oc2c1CN(C)C
inactive: [1] | [2] | [3] | [4] | [5] | [6] | [7] | [8] | [9] | [10]

CC1CCC(NC(=O)N(CCCl)N=O)CC1 (stereo unspecified)
not listed: [8] | [18] | [19] | [20]
inactive: all other assays above

C=CC[C@@H]1/C=C(\C)C[C@H](C)C[C@H](OC)[C@H]2O[C@@](O)(C(=O)C(=O)N3CCCC[C@H]3C(=O)O[C@H](/C(C)=C/[C@@H]3CC[C@@H](O)[C@H](OC)C3)[C@H](C)[C@@H](O)CC1=O)[C@H](C)C[C@@H]2OC
active: [1] 1.9 µM | [3] 6.75 µM | [4] 4.26 µM | [11] 4.26 µM | [12] 1 µM | [18] 1.69 µM | [13] 1.69 µM | [5] 0.849 µM | [19] 0.112 µM | [6] 1.26 µM | [7] 2 µM | [8] 3.79 µM | [9] 1 µM | [14] 0.447 µM | [10] 3.98 µM | [15] 0.891 µM | [16] 2 µM | [17] 2 µM

CN1CCc2c(c3ccccc3n2Cc2ccccc2)C1
not listed: [4] | [8] | [13] | [17] | [18] | [19] | [20]
inactive: all other assays above

CO/N=C(\C(=O)N[C@@H]1C(=O)N2C(C(=O)[O-])=C(C[n+]3cccc4c3CCC4)CS[C@H]12)c1csc(N)n1
not listed: [1]
inactive: all other assays above

O=C(OC1C[C@@H]2CC3C[C@H](C1)N2CC3=O)c1c[nH]c2ccccc12 (stereo partly specified)
active: [18] 7.57 µM | [13] 7.57 µM | [14] 10 µM
not listed: [2] | [5] | [6] | [8] | [20]
inactive: all other assays above

CSCCC(N)C(=O)O (stereo unspecified)
not listed: [3] | [5] | [8] | [16]
inactive: all other assays above

CCOC(=O)C1=C(COCCN)NC(C)=C(C(=O)OC)C1c1ccccc1Cl (stereo unspecified)
active: [18] 12 µM
inactive: [1] | [2] | [3] | [4] | [11] | [12] | [5] | [7] | [9] | [10]

N[C@@H](Cc1cc(I)c(Oc2ccc(O)c(I)c2)c(I)c1)C(=O)O
active: [18] 13.5 µM | [14] 11.2 µM
inactive: [2] | [3] | [4] | [11] | [7] | [9] | [10]

O=C1CCC(c2ccccc2)(C2CCN(Cc3ccccc3)CC2)C(=O)N1 (stereo unspecified)
not listed: [1] | [2] | [8] | [13] | [18] | [19] | [20]
inactive: all other assays above

OCc1ccccc1
inactive: [3] | [11]
active: [14] 2.24 µM

CCC(=O)c1ccc2c(c1)N(CCCN1CCN(CCO)CC1)c1ccccc1S2
active: [2] 10.7 µM | [3] 9.53 µM | [20] 6.01 µM | [12] 8.91 µM | [18] 9.53 µM | [13] 13.5 µM | [5] 13.5 µM | [19] 5.62 µM | [6] 8.91 µM | [8] 9.53 µM | [9] 7.94 µM | [14] 5.01 µM | [15] 8.91 µM | [16] 8.91 µM | [17] 10 µM
inactive: [10]

CN(C)CCCSc1ccccc1NC(=O)/C=C/c1ccccc1
not listed: [1] | [8] | [13] | [18] | [19]
inactive: all other assays above

CCCOc1cc(N)ccc1C(=O)OCCN(CC)CC
not listed: [1] | [3] | [4] | [5] | [20]
inactive: all other assays above

CCCCCCCCCCCCCCCCOCCOCCOCCOCCOCCOCCOCCOCCOCCOCCOCCOCCOCCOCCOCCOCCOCCOCCOCCOCCO
inactive: [3] | [20]
active: [2] 12 µM | [18] 13.5 µM | [13] 13.5 µM | [19] 11.2 µM | [6] 1.26 µM | [9] 7.08 µM | [14] 4.47 µM | [15] 10 µM | [16] 11.2 µM

Oc1ccc(Cl)c2c1CCC2
not listed: [1] | [13] | [14] | [20]
inactive: all other assays above

CCOc1cc(-c2nccc3cc(OC)c(OC)cc23)cc(OCC)c1OCC
active: [6] 11.2 µM
inactive: [4]

O=C(CCCN1CCN2CCCC2C1)c1ccc(F)cc1 (stereo unspecified)
active: [19] 12.6 µM | [15] 10 µM
not listed: [1] | [8] | [13] | [16] | [18]
inactive: all other assays above

C=CC[N+]1([C@H]2C[C@H]3[C@@H]4CC[C@H]5C[C@H](O)[C@@H](N6CCOCC6)C[C@]5(C)[C@H]4CC[C@]3(C)[C@H]2OC(C)=O)CCCC1
active: [20] 12 µM | [19] 10 µM | [17] 8.91 µM
inactive: [18] | [13] | [7] | [10]

CO/N=C(/C(=O)N[C@@H]1C(=O)N2C(C(=O)O)=C(COC(N)=O)CS[C@H]12)c1ccco1
active: [14] 8.91 µM
not listed: [1] | [8] | [9] | [13] | [16]
inactive: all other assays above

Oc1cccc(O)c1O
inactive: [3] | [12] | [5] | [7] | [10] | [15]
active: [13] 9.53 µM | [14] 3.98 µM

CC(C)OC(=O)Nc1ccc2nc(-c3cscn3)[nH]c2c1
not listed: [1] | [13] | [14]
inactive: all other assays above

O.O.O.O.O.O.O.O=S(=O)([O-])[O-].[Co+2]
active: [2] 6.75 µM | [11] 12 µM | [20] 6.75 µM | [12] 11.2 µM | [5] 9.53 µM | [19] 7.94 µM | [6] 12.6 µM | [7] 11.2 µM | [8] 8.49 µM | [14] 5.62 µM | [10] 12.6 µM | [15] 12.6 µM
inactive: [16] | [17]

CCCC(CCC)C(=O)OC1C[C@H]2CC[C@@H](C1)[N+]2(C)C (stereo partly specified)
active: [6] 7.94 µM | [14] 12.6 µM
inactive: [7] | [10]

CC(CN(C)C)CN1c2ccccc2Sc2ccc(C(F)(F)F)cc21 (stereo unspecified)
inactive: [3] | [4] | [7]
active: [12] 10 µM | [18] 5.36 µM | [13] 3.01 µM | [19] 3.55 µM | [14] 10 µM | [15] 11.2 µM | [16] 10 µM | [17] 5.01 µM

Cc1cccc(C)c1NC(=O)C1CCCCN1C (stereo unspecified)
not listed: [1] | [8]
inactive: all other assays above

O=C(c1cc2ccccc2o1)N1CCN(Cc2ccccc2)CC1
inactive: [2] | [3] | [5] | [19] | [7] | [9] | [14] | [10] | [17]

OCCOCCOCCO
inactive: [20] | [12] | [19] | [6] | [7] | [9] | [14] | [10] | [15] | [16] | [17]

CCN(CC)CCC(=O)N1c2ccccc2Sc2ccc(Cl)cc21
inactive: [10] | [15]
active: [18] 5.36 µM | [13] 8.49 µM | [19] 5.62 µM | [16] 3.98 µM | [17] 5.01 µM

CC(C)C1=CC2=CC[C@@H]3[C@](C)(CCC[C@@]3(C)C(=O)O)[C@H]2CC1
inactive: [20] | [12] | [19] | [6] | [7] | [9] | [14] | [10] | [15] | [16] | [17]

O=C(O)/C=C/C(=O)Nc1ccc(S(=O)(=O)Nc2nccs2)cc1
not listed: [1]
inactive: all other assays above

CN(C)CCC=C1c2ccccc2C(C)(C)c2ccccc21
active: [18] 6.75 µM | [13] 6.75 µM | [8] 13.5 µM | [14] 7.94 µM
inactive: [11] | [7] | [9] | [10]

CN(C)C(=O)CCSC(SCCC(=O)O)c1cccc(/C=C/c2ccc3ccc(Cl)cc3n2)c1 (stereo unspecified)
active: [14] 11.2 µM
inactive: [2] | [3] | [4] | [11] | [7] | [10]

CNC(=O)[C@H](Cc1c[nH]c2ccccc12)NC(=O)[C@@H](CC(=O)NO)CC(C)C
inactive: [3] | [10]

Cc1cc(C(=O)NCCc2ccc(S(=O)(=O)NC(=O)NN3CCCCCC3)cc2)no1
not listed: [1] | [5] | [8] | [13] | [18]
inactive: all other assays above

Cn1cc(NC(=O)c2cc(NC(=O)c3cc(NC=O)cn3C)cn2C)cc1C(=O)NCCC(=N)N
active: [2] 8.49 µM | [4] 10.7 µM | [11] 15.1 µM | [20] 8.49 µM | [18] 3.38 µM | [13] 3.79 µM | [6] 10 µM | [7] 11.2 µM | [8] 7.57 µM | [9] 10 µM | [14] 3.55 µM | [10] 12.6 µM | [15] 5.01 µM | [16] 5.01 µM | [17] 4.47 µM
